Experimental data from PubChem BioAssay AID1346428 (National Center for Advancing Translational Sciences (NCATS), 2018).
Hit rate of the full screen: of about 48,000 compounds, about 1,200 (2.5%) were called active. Another 2% or so got no clear call; they are omitted.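 The calls were made as follows: active = activation of at least 60% and not above a set upper limit (about 1 call in 100 departs from these limits); inconclusive = activation of 40% to 60%, or above that upper limit; inactive = activation under 40%.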 The sample as a whole holds a higher share of actives than the screen did.

molecular target: Probable G-protein coupled receptor 32 (Homo sapiens) (UniProt O75388); assay: qHTS for Agonists of Human Resolvin D1 Receptor DRV1; settings: CHO-K1 GPR32 beta-arrestin PathHunter luminescence, 90 min; at 76.9 µM; stronger effect = higher value; zero percent set by DMSO-only wells
Source text: Endogenous resolution of inflammation is known to be transduced through various GPCRs and their natural mediators of lipid nature. Resolvin D1 (RvD1) is one of the active players in resolution of acute inflammation through regulation of anti-inflammatory pathways; it is known to enhance phagocytosis of human macrophages, limits neutrophils infiltration, etc. […] The search for GPR32-activating small molecules with anti-inflammatory effects similar to its natural omega-3 derivative ligand in order to use them as research tools for further studies of inflammation and its resolution was the goal of this screening project. For primary screening assay, we used CHO-K1 GPR32 beta-arrestin cell line (DiscoveRx, #93-0321C2A) and the PathHunter(R) beta-Arrestin Assay (DiscoveRx) which measures recruitment of beta-arrestin to the GPR32 and generates chemiluminescent signal. These engineered cells stably transfected with GPR32 co-express GPR32-fused small 42-amino acid fragment of beta-Gal called ProLinktrade mark, and […] -tagged beta-Arrestin fusion protein. When GPR32 is activated by a ligand, it stimulates binding of beta -Arrestin to ProLink-tagged GPR32, and two parts of beta-Gal complement forming a functional enzyme. Upon substrate (PathHunter(R) Detection reagent) addition, beta-Gal hydrolyzes it and generates a chemiluminescent signal.
The cells were thawed and plated in thawing media containing F-12 HAM (Invitrogen, #11765-054), 10% FBS (Invitrogen, #10082), 1x Glutamine, and 1x Pen/Strep onto the 175-mm flask for 24 hours. Then, thawing media was replaced with Growth media which contains 800microg/mL Geneticin (Invitrogen, #10131) and 300microg/mL Hygromycin B (Invitrogen, #10687) in addition to described above. For the assay, the cells were harvested at ~80% confluent stage with Cell Dissociation buffer (Gibco, #13151), and seeded at 2,500 cells/ 3microL/well in assay media (PathHunter(R) Cell Plating Reagent, DiscoverX, #93-0563R1B) using MultiDrop Combi dispenser (Thermo Scientific, Logan, UT) onto white solid bottom tissue culture-treated 1536-well plates (Greiner # 789173-F) and allowed to attach overnight at 37 degrees C, 95% humidity, 5% CO2, . Next, 23nL/well of compound solutions in DMSO were added with a Pin Tool (Kalypsis, San Diego, CA) to the assay plates. As the basal control (EC0), 23 nL/well of DMSO was used on each plate. The cells were incubated in the presence of compounds or DMSO for 90 minutes at 37 degrees C, 5% CO2. Subsequently, 1.5microL/well of PathHunter(R) Detection Reagent prepared per the manufacturer's instructions was added to the assay plates with BioRAPTR FRDtrade mark dispenser (Beckman Coulter, San Francisco, CA) and incubated for 1 hour at ambient temperature prior to the measurement of the luminescent signal on ViewLux(R) uHTS Microplate Imager (Perkin Elmer, Waltham, MA).

Chain of Probable G-protein coupled receptor 32 (Homo sapiens) (O75388 whole entry, looked up): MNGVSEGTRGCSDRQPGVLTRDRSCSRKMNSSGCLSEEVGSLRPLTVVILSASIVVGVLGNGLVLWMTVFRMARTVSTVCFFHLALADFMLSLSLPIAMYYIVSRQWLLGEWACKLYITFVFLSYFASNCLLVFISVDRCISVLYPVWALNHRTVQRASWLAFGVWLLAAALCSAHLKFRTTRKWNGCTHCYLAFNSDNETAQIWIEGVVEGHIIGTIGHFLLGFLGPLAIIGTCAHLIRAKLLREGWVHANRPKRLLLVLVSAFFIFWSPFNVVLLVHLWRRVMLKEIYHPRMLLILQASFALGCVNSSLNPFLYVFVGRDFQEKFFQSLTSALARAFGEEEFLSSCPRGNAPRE

SMILES | activation
COc1ccc(-c2noc(CCC(=O)N(C)c3ccccc3C)n2)cc1 | 107% (active)
O=C(NCCc1ccccc1)c1ccc2c(c1)N(Cc1ccc(F)cc1)C(=O)c1ccccc1S2(=O)=O | -31.8% (inactive)
COc1cc(OC)cc(C(=O)Nc2c(C(=O)Nc3ccc(F)cc3)oc3ccccc23)c1 | 1.9% (inactive)
Cc1ccccc1OCc1ccc(-c2nc(C#N)c(N3CCCCC3)o2)o1 | -28.2% (inactive)
Cc1ccccc1CNC(=O)Cn1c(C)c2cnn(-c3ccccc3)c(=O)c2c1C | -12.3% (inactive)
Cc1ccc(OCC(=O)Nc2ccc(OCc3cc(=O)n4c(C)csc4n3)cc2)cc1C | -16.1% (inactive)
O=S(=O)(Nc1ccc2nc(-c3cccc(Cl)c3)oc2c1)c1ccccc1 | 93.4% (active)
Cc1ccc(C(=O)Nc2ccccc2F)cc1S(=O)(=O)N1CCOCC1 | 2.32% (inactive)
O=C1N(Cc2ccccc2)c2ccc(Cl)cc2C1(O)c1c[nH]c2ccccc12 (stereo not given) | 116% (active)
COc1ccc(OCCCn2c(C3CC(=O)N(c4ccc(F)cc4)C3)nc3ccccc32)cc1 (stereo not given) | 1.68% (inactive)
CC(C)c1ccc(NC(=O)c2ccc3c(O)c(S(=O)(=O)c4ccccc4)c(=O)[nH]c3c2)cc1 | -0.853% (inactive)
CCc1cccc(NC(=O)c2cc(-c3ccccc3)n[nH]2)c1 | -0.275% (inactive)
Cc1ccc(Oc2c(C(F)(F)F)oc3c(CN4CCCCC4)c(O)ccc3c2=O)cc1 | -34.2% (inactive)
CCn1cc(C(=O)NCc2ccccc2)c(=O)c2cc(S(=O)(=O)N3CCCCC3)ccc21 | 0.542% (inactive)
Cc1ccc(-n2c(=O)c3cccnc3n2CC(=O)Nc2ccccc2C(F)(F)F)cc1C | -16.8% (inactive)
Cc1cccc(Nc2cc(C)nc(-n3nc(C)cc3C)n2)c1 | -20.8% (inactive)
Cc1ccc(/C=C(\C#N)C(=O)Nc2cc(C)ccc2C)cc1 | 98.1% (active)
Cn1c(=O)n(C)c2cc(NS(=O)(=O)c3ccc(F)cc3)ccc21 | 7.69% (inactive)
CCN(C(=O)Cn1c(=O)nc(-c2ccccc2)c2cc(Cl)ccc21)c1cccc(C)c1 | -7.41% (inactive)
Cc1cccc(NC(=O)C2CCCN2S(=O)(=O)c2cccc3nsnc23)c1C (stereo not given) | 8.79% (inactive)
CC(C)(C)OC(=O)N1CCC(c2c(C(=O)Nc3ccc4c(c3)OCO4)cnn2-c2ccccc2)CC1 | 3.59% (inactive)
CCCS(=O)(=O)c1ncc(Cl)c(C(=O)Nc2scc(-c3ccccc3)c2C(=O)OCC)n1 | 97.2% (active)

SMILES | activation
O=C(O)CCCc1ccccc1 | 6.7% (inactive)
Cc1cc2nc(NC(=O)c3ccc(S(=O)(=O)N4CCOCC4)cc3)sc2cc1C | -4.68% (inactive)
Cc1ccc(Cl)cc1NC(=O)/C(C#N)=C\c1cn(Cc2ccc(F)cc2)c2ccccc12 | 7.85% (inactive)
Cc1oc2ccc(O)c(CN3CCCCC3)c2c1C(=O)Nc1cccc(C(F)(F)F)c1 | 106% (active)
O=C(CC1Oc2ccc(Cl)cc2NC1=O)NCc1ccccc1 (stereo not given) | -14.9% (inactive)
CSc1ccc(CCNC(=O)c2ccc3c(c2)nc2n3CCOC2)cc1 | -8.85% (inactive)
O=C(COCc1cc(-c2ccc3c(c2)OCO3)on1)N1CCN(c2cccc(Cl)c2)CC1 | -10.3% (inactive)
CCOc1ccccc1NC(=O)Cn1c(=O)n(Cc2ccccc2)c(=O)c2c(C)c(C(=O)N(C)C)sc21 | -24.5% (inactive)
COc1ccc(Cl)cc1N(C)C(=O)c1cc2c(=O)oc3ccc(C)cc3c2s1 | 29.1% (inactive)
COc1cccc(NC(=O)CSc2cc(=O)n(C)c3ccc(Cl)cc23)c1 | 66.2% (active)
O=C(CSc1n[nH]c(-c2ccccc2)n1)N1CCCCC1 | 7.63% (inactive)
COc1cc(CNCCSc2nnnn2C)ccc1OCc1ccc(Cl)cc1Cl | 60% (active)
COc1cccc(NC(=O)Nc2ccc3c(c2)N(C)C(=O)c2ccccc2S3)c1 | 4.16% (inactive)
CC(C)(C)c1ccc(S(=O)(=O)N2CCN(C(=O)c3cc(-c4ccc(Br)cc4)n[nH]3)CC2)cc1 | -6.87% (inactive)
O=C(CSc1ncc(CO)n1Cc1ccc(F)cc1)NCc1ccco1 | 7.63% (inactive)
CC1CCCN(Cc2c(O)ccc3c(=O)c(Oc4ccc(C(C)(C)C)cc4)c(C(F)(F)F)oc23)C1 (stereo not given) | 64.7% (active)
CN1CCC[C@@H]1CCO[C@](C)(c1ccccc1)c1ccc(Cl)cc1 | 68.2% (active)
Cc1cc(C)cc(OC(C)C(=O)Nc2nc3c(s2)CCCC3)c1 (stereo not given) | -14.5% (inactive)
COc1ccc2c(c1)c(N1CCCC1=O)c(C(=O)Nc1ccc(OC)c(Cl)c1)n2C | 3.27% (inactive)
CCC(C(=O)OCCN(CC)CC)c1ccccc1 (stereo not given) | 1.87% (inactive)
Cc1cccc(N2CCN(C(=O)c3cnc(N4CCCC4)nc3C)CC2)c1C | 36.6% (inactive)
COc1cccc(NC(=O)C2CCN(c3cc(C)nc4c(-c5ccc(Cl)cc5)c(C)nn34)CC2)c1 | -2.14% (inactive)

SMILES | activation
COc1ccc(-c2onc(C)c2C)cc1S(=O)(=O)NCCc1ccccc1 | 3.28% (inactive)
CC(C)CC(=O)Nc1nnc(S(=O)(=O)N(C)c2ccc(Cl)cc2)s1 | -5.88% (inactive)
Cc1oc2ccc(O)c(CN3CCC(C)CC3)c2c1C(=O)Nc1ccccc1 | 17.2% (inactive)
Cc1cc(N2CCN(c3cccc(C(F)(F)F)c3)CC2)n2nc(-c3ccccc3)nc2n1 | -14.2% (inactive)
COc1ccccc1CNc1nccn(-c2ccc(F)cc2)c1=O | 30.2% (inactive)
COc1cccc(CNC(=O)CCc2nc(-c3ccc(C)cc3)no2)c1 | 92.5% (active)
COc1cccc(CNC(=O)c2cc(=O)[nH]c3ccc(S(=O)(=O)N4CCCCC4)cc23)c1 | -3.54% (inactive)
Cc1cc2nc(-c3ccc(NC(=O)c4cc5ccccc5o4)cc3)oc2cc1C | -3.47% (inactive)
Cc1cc(F)ccc1NS(=O)(=O)c1ccc(-n2cccn2)cc1 | 106% (active)
COc1ccc(NC(=O)Cn2c(=O)n(Cc3ccc(C(=O)NCc4ccccc4Cl)cc3)c(=O)c3ccccc32)cc1 | -4.2% (inactive)
CCC(C)c1ccc2oc(-c3ccc(NC(=O)c4cc5ccccc5o4)cc3)nc2c1 (stereo not given) | -0.177% (inactive)
CCC(=O)N1CCc2cc(Br)cc(S(=O)(=O)CCC(=O)N3CCN(c4ccc(F)cc4)CC3)c21 | 1.23% (inactive)
CCOc1ccc(NC(=O)c2c(NC(=O)Cc3ccccc3)sc3c2CCC(C)C3)cc1 (stereo not given) | -11.2% (inactive)
CCOc1ccc(-c2n[nH]c3c2C(c2ccccc2OC)N(c2ccc(Br)cc2)C3=O)cc1 (stereo not given) | -5.97% (inactive)
COc1cccc(N=C2SC(C(=O)Nc3cccc(Cl)c3)CC(=O)N2C)c1 (stereo not given) | 68.2% (active)
CC(C)(C)C1CCc2c(sc(NC(=O)c3ccccc3F)c2C(=O)N2CCCCC2)C1 (stereo not given) | -35.6% (inactive)
COC(=O)c1ccc2c(c1)N(CC(=O)Nc1ccc(C)c(C)c1)C(=O)c1ccccc1S2 | -13.7% (inactive)
CCn1cc(CCC(=O)NCc2ccc(F)cc2)c2ccccc21 | -18.2% (inactive)
CCCCN(CCCC)CCC(O)c1cc2c(Cl)cc(Cl)cc2c2cc(C(F)(F)F)ccc12 (stereo not given) | 98.9% (active)
CCOC(=O)c1c(C)[nH]c(CCC(=O)NCCCN2CCN(c3cccc(Cl)c3)CC2)c1C | 3.48% (inactive)
COc1ccc(CNC(=O)Cc2coc3ccc(C(C)C)cc23)cc1 | -15.8% (inactive)
COc1ccc2cc(-c3nc(Cl)c4c5c(sc4n3)CC(C)CC5)c(=O)oc2c1 (stereo not given) | -14.3% (inactive)

SMILES | activation
Cc1ccc(N(CC(=O)Nc2cc(C)cc(C)c2)S(=O)(=O)c2cccc3nonc23)cc1 | -3.71% (inactive)
Cc1ccsc1CN(C(=O)c1oc2ccc(Br)cc2c1C)C1CCS(=O)(=O)C1 (stereo not given) | -26.5% (inactive)
Cc1ccc(C)c(N2CCN(C(=O)Cn3nc(C)c4sc5ccccc5c4c3=O)CC2)c1 | -8.71% (inactive)
COc1ccccc1NC(=O)Cn1cnc2ccc(S(=O)(=O)N3CCC(C)CC3)cc2c1=O | 14.7% (inactive)
Cc1nnc(SCc2cc(=O)c3cc(F)ccc3[nH]2)n1C | -15.5% (inactive)
CSc1ccccc1-c1nnc(NC(=O)c2ccc3c(c2)OCCO3)o1 | -21.8% (inactive)
CCCC12CN3CC(C)(CN(C1)C3c1ccccc1Cl)C2=O (stereo not given) | -8.25% (inactive)
CCOCCCNC(=O)c1cn(CC)c2ccc(S(=O)(=O)N3CCc4ccccc4C3)cc2c1=O | 3.07% (inactive)
CCOc1cccc(C(=O)Nc2nnc(S(=O)(=O)N(C)c3ccc(C)cc3)s2)c1 | 63.1% (active)
COc1ccc(CCC(=O)NCCc2csc(-c3ccc(Cl)cc3)n2)cc1 | 65.3% (active)
COc1cccc(CNc2nccn(-c3ccc(OC)c(OC)c3)c2=O)c1 | -0.901% (inactive)
COc1ccc(-c2nc(CCNC(=O)c3ccc(Br)o3)cs2)cc1 | 6.04% (inactive)
CC(C)Cn1c(=O)c2ccccc2n2c(-c3cccc(Cl)c3)nnc12 | -0.202% (inactive)
CCCS(=O)(=O)N1CCC(n2c(C(F)(F)F)nc3cccnc32)CC1 | -3.95% (inactive)
CN(Cc1ccco1)S(=O)(=O)c1nnc(NC(=O)c2ccccc2)s1 | 18.1% (inactive)
CCC(=O)N1CCc2cc(Br)cc(S(=O)(=O)NCc3ccc(Cl)cc3)c21 | 19.3% (inactive)
COc1ccccc1-c1cc2nc(C)c(CCC(=O)O)c(C)n2n1 | -0.841% (inactive)
O=C(Nc1nnc(S(=O)(=O)N2CCCCCC2)s1)c1cccc(Br)c1 | 115% (active)
COC(=O)c1cc(S(=O)(=O)N2CCN(c3cc(Cl)ccc3C)CC2)c[nH]1 | 13.7% (inactive)
